Measurements published in PubChem BioAssay (NCI).
Several values for one entry are separate records, joined by “and”; a condition that tells them apart may be missing. Equal values may be shown once. About 79,000 compounds went through this panel and 15% of them were active in at least one assay; those are over-represented in the sample as a whole. Unmarked numbers belong to inactive results. Activity calls are given as the source filed them. Rule as the data show it: active = growth inhibition above about 70%; inactive = the rest.

What was measured:
[1] = NCI Yeast Anticancer Drug Screen. Data for the rad50 strain (AID 155);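 also: 0% = growth of vehicle-only cultures of the same strain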; settings: S. cerevisiae rad50 strain growth inhibition, active compounds read high; at 50.0 µM unless noted
Summary of the method: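 Cells are treated with compound, grown, and their growth is then scored against vehicle-only cultures of the same repair-deficient yeast strain.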

[2] = NCI Yeast Anticancer Drug Screen. Data for the mec2-1 strain (AID 157); settings: S. cerevisiae mec2-1 strain, active compounds read high; at 50.0 µM unless noted
Summary of the method: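 Cells of the genetically defined mec2-1 yeast strain are incubated with test compound. Inhibition of growth is calculated against vehicle-treated controls.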

[3] = NCI Yeast Anticancer Drug Screen. Data for the sgs1 mgt1 strain (AID 161);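 also: 0% = growth of cultures given vehicle only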; settings: S. cerevisiae sgs1 mgt1 strain, active compounds read high; at 50.0 µM unless noted
Summary of the method: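 Genetically altered yeast, compound exposure, growth inhibition relative to vehicle.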

[4] = NCI Yeast Anticancer Drug Screen. Data for the cln2 rad14 strain (AID 165);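 also: 0% = growth equal to vehicle treated cultures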; settings: S. cerevisiae cln2 rad14 strain, active compounds read high; at 50.0 µM unless noted
Summary of the method: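 The screen exposed genetically defined yeast (cln2 rad14) to test compounds and scored growth inhibition relative to vehicle-treated controls.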

[5] = NCI Yeast Anticancer Drug Screen. Data for the bub3 strain (AID 167); settings: S. cerevisiae bub3 mutant strain, active compounds read high; at 50.0 µM unless noted
Summary of the method: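 Part of a panel of yeast mutants defective in DNA damage repair or cell cycle regulation. Each strain is grown with compound, and inhibition is calculated relative to solvent-treated cultures.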

[6] = NCI Yeast Anticancer Drug Screen. Data for the mlh1 rad18 strain (AID 175); settings: S. cerevisiae mlh1 rad18 strain growth inhibition, active compounds read high; at 50.0 µM unless noted
Summary of the method: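 Compound-treated yeast growth, normalised to vehicle controls. Strain bears defined DNA repair mutations.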

Row | Structure (SMILES) | growth inhibition [1] | growth inhibition [2] | growth inhibition [3] | growth inhibition [4] | growth inhibition [5] | growth inhibition [6]
1 | Cc1nn(C)c(N)c1C#N | -15.9% and 8% | -11.7% and 5.95% | -24.6% and 3.6% | 0.3% and 26.9% | -8.45% and -6.5% | -18.2% and -7.45%
2 | CC(=C=CC(c1ccccc1)(c1ccccc1)c1ccccc1)CC(c1ccccc1)(c1ccccc1)c1ccccc1 | 95% (active) | 97.8% (active) | 90.3% (active) | 97.1% (active) | 98% (active) | 94% (active)
3 | COc1ccc(C=Nc2ccccc2C(=O)O)cc1 | 0.2% | 7.1% | 0.65% | -41.9% | 24.3% | 5.9%
4 | CCc1cc(N(C)C)ccc1N=Nc1ccc([N+](=O)[O-])cc1 | 43.8% | 9.65% | 13.5% | -26.1% | 9.1% | 28.9%
5 | Cc1ccnc(NS(=O)(=O)c2ccc(N=[N+]=[N-])cc2)n1 | -3.2% | -6% | 1.9% | -7.4% | -17.6% | -14%
6 | CC(C(C#N)C(N)=O)C(C#N)C(N)=O (stereo unspecified) | 10.2% | 12.4% | 5.5% | -4.4% | -23.9% | 14.7%
7 | O=c1[nH]c2[nH]c(=S)[nH]c(=O)c2[nH]1 | 6.3% | 0.85% | -8.5% | -11.7% | -3.4% | -13.8%
8 | CC1=NC(C)(C)N(O)C1(C)C | -21.9% | -4.3% | -3.05% | -0.8% | -9% | -53.5%
9 | NNC(=O)CCC(=O)O | 0.75% | -0.5% | 1.7% | -3.6% | 12.7% | -15.6%
10 | O=C(CCCC1CCCCC1)OC1CCCCC1 | 5.3% | 8.4% | 8.7% | -8.05% | -3.9% | -1.3%
11 | COC(=O)c1ccccc1NC(=O)Cc1ccccc1 | -0.5% | -27.1% | 15.9% | -5.65% | 37.2% | -15.7%
12 | Cc1ncc(CO)c(CO)c1O | 3.05% and -8.25% | -2.95% and -14% | -4.2% | 2.4% | 7% | 45.8% and -5.65%
13 | C=C(c1ccccc1)C1ON(C)CCc2cc(OC)c(OC)cc21 (stereo unspecified) | 3.65% | 15.4% | 14.3% | 5.85% | 33.6% | 5.45%
14 | CN(C)CCC(C#N)c1ccccc1 (stereo unspecified) | -18.6% | -15.6% | -2.7% | -26.4% | -3.8% | -5.55%
15 | NCC(=O)NC(Cc1c[nH]c2ccccc12)C(=O)O (stereo unspecified) | 7.85% and -4.8% | -4.65% and 1.4% | 7.45% and -7.4% | -0.8% and 13.8% | 26.8% and -10% | -0.75% and -5.4%
16 | Clc1ccc(/C=N\OCc2ccc(Cl)c(Cl)c2)cc1Cl | -9.85% | -13.1% | 2.1% | -17.9% | -4.85% | -5.25%
17 | O=C(CC(=O)c1ccc(OC(=O)c2ccccc2)cc1O)c1ccccc1 | -12.7% | -4.95% | -2.8% | -16.1% | 8% | -27.6%
18 | Cc1nc(N)c(N)c(=O)[nH]1 | -0.6% | -1.35% | -1.75% | -5.6% | -9.6% | -2.6%

Row | Structure (SMILES) | growth inhibition [1] | growth inhibition [2] | growth inhibition [3] | growth inhibition [4] | growth inhibition [5] | growth inhibition [6]
19 | CCC(C)(C)NC(N)=O | 13.1% | 22.6% | 8.55% | -34.2% | 8.55% | 23.7%
20 | CSc1nc(NC2OC(COC(C)=O)C(OC(C)=O)C(OC(C)=O)C2OC(C)=O)c(N=CC=Nc2c(NC3OC(COC(C)=O)C(OC(C)=O)C(OC(C)=O)C3OC(C)=O)nc(SC)[nH]c2=O)c(=O)[nH]1 (stereo unspecified) | -13.8% | -17.7% | -13.8% | -17.7% | 6.6% | 5.75%
21 | N#C/C(=C/NC(N)=S)C(N)=O | -25.6% | 10.3% | -16.4% | 14.6% | -27.1% | 20.7%
22 | CCCCNC(=S)Nn1c(-c2ccccc2)nc2ccccc2c1=O | 18.6% | -43% | -20.8% | -37.5% | -31.9% | 0.9%
23 | O=CC(O)C(O)C(O)C(O)C(O)C(O)CO (stereo unspecified) | 16% | 10.7% | 28.1% | -1.55% | 5.9% | 19.6%
24 | CSc1nc(N)c(I)c(Cl)n1 | 7.8% | 3.65% | 6.9% | 2.4% | -14.6% | -2.6%
25 | CC(C)=CC1C(C(=O)Oc2ccccc2C(C)C)C1(C)C (stereo unspecified) | -3.8% | -11.2% | 2.6% | -22.6% | -27% | 4.6%
26 | CC(=O)OC(C(N)=O)c1ccccc1 (stereo unspecified) | -0.7% | -0.7% | -3.3% | -9.7% | 3.45% | -2.95%
27 | O=C1CCCN(c2ccccc2)N1 | 24.4% | 24.6% | 3.3% | 5.1% | 31.9% | -3.8%
28 | Cc1ccc([N+](=O)[O-])cc1NC(=O)Oc1ccc(Cl)cc1Cl | -5% | 8.55% | -10.9% | 1% | 2.5% | -13.3%
29 | CC(=O)OC1CCC(=O)C2C(C(=O)O)CCCC12 (stereo unspecified) | 6.9% | -21.8% | -19.2% | -6.1% | -1.75% | 0.25%
30 | COc1ccc(/C=N/N=C(/C(=O)c2ccc(OC)cc2)c2ccc(OC)cc2)cc1 | 32.6% | 0.3% | 11.8% | 3.2% | 2.2% | 6.8%
31 | CC(=O)CC(C)(C)c1cc(-c2ccccc2)on1 | 20.8% | 5.4% | -6.25% | -61.6% | 19.4% | 12.8%
32 | NC(=O)c1c(NC=O)ncn1C1OCC(O)C(O)C1O (stereo unspecified) | -7.95% | -3.85% | 2% | -42% | -1.3% | 12.8%
33 | Cl | -13.4% and -6.25% | -29.2% and 17.5% | -10.4% and 1.8% | -0.9% and 2.2% | -5.15% and -38% | -16% and -32.6%
34 | O=S1(=O)OCCOS(=O)(=O)C1(Br)Cc1ccccc1 | -67.7% | -40.6% | -37.5% | -40.4% | -63.8% | -24.2%
35 | CC1=C2CC(C)(C)CC(=O)C2(C)CCC1=O (stereo unspecified) | 4.2% | -6.55% | 11.9% | 25.6% | -2.85% | 27.8%
36 | CCN(CC)CCNC(=O)c1cc(N2CCOCC2)ccn1 | 23.3% | 11.7% | 18.5% | 1.05% | 30.6% | 45.5%
